# Experimental data reported in ChEMBL document CHEMBL4513134, “CO-ADD screening of University of Queensland (Australia) compounds” (2021).
# Potency and affinity values are given separately.
# Assays:
# [1] = tested on: Klebsiella pneumoniae; details: Concentration 32 ug.mL-1; ASSAY_TEST Inhibition of Bacterial Growth; detection method Absorption (OD600); MEDIA CAMHB; plate type 384well; NBS; CORNING #3640; time 18 hr
# [2] = tested on: Candida albicans; details: 32 ug/mL
# [3] = tested on: Cryptococcus neoformans; details: Concentration 32 ug.mL-1; ASSAY_TEST Inhibition of Fungal Growth; detection method Resazurin; Absorption (OD600-OD570); plate type 384well; NBS; CORNING #3640
Compound,Inhibition [1],Inhibition [2],Inhibition [3]
Cn1c([N+](=O)[O-])cnc1C(=O)N1CCCC1,30.2%,7.94%,-19.05%
Cn1c([N+](=O)[O-])cnc1C(=O)NCc1ccc(OC(F)(F)F)cc1,21.15%,21.3%,2.62%
CN(C)C(=O)c1ncc([N+](=O)[O-])n1C,22.37%,10.4%,-8.01%
Cn1c([N+](=O)[O-])cnc1C(=O)NCc1ccc(F)cc1,15.94%,7.55%,-24.39%
Cc1ccc(CCNC(=O)c2ncc([N+](=O)[O-])n2C)cc1,27.87%,12.1%,-8.7%
Cn1c([N+](=O)[O-])cnc1C(=O)NCc1ccccn1.O=C(O)C(F)(F)F,22.41%,4.77%,-18.89%
Cn1c([N+](=O)[O-])cnc1C(=O)NCc1cccc(OC(F)(F)F)c1,27.4%,11.6%,-18.54%
Cn1c([N+](=O)[O-])cnc1C(=O)NC1CC1,0.14%,5.96%,-21.85%
Cn1c([N+](=O)[O-])cnc1C(=O)N1CCOCC1,22.51%,14.1%,-21.61%
CC(NC(=O)c1ncc([N+](=O)[O-])n1C)c1ccc(F)cc1 (stereo not given),14.44%,6.03%,-25.7%
